# Data published in ChEMBL document CHEMBL1961873, “Compounds: GSK PKIS; Assays: Nanosyn kinase panel” (2012).
# Key:
# [1] = biological target: Tyrosine-protein kinase SYK (Homo sapiens) (UniProt P43405); details: at 1 µM
# [2] = biological target: T1, Tyrosine-protein kinase Tec (Homo sapiens) (UniProt P42680); details: at 0.1 µM
# T1 sequence (whole entry): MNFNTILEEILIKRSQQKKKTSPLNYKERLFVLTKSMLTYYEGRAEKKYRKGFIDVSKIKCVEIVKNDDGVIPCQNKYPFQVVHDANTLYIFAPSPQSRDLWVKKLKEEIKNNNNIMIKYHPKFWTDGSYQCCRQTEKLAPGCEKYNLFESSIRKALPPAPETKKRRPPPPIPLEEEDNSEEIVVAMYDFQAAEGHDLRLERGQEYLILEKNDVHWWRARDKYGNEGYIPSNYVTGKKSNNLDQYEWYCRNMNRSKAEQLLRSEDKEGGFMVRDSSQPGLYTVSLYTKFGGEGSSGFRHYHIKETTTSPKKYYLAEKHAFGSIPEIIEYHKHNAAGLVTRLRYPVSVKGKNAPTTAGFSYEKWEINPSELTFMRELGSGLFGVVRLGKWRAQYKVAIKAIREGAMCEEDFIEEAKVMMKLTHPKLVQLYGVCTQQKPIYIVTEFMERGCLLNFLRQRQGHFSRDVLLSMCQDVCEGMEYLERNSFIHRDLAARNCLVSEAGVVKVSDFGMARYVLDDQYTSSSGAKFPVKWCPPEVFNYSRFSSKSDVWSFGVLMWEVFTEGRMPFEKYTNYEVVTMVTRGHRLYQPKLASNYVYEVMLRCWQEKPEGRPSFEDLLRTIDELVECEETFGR
# [3] = biological target: T1, Tyrosine-protein kinase Tec (Homo sapiens); details: at 1 µM
# [4] = biological target: Angiopoietin-1 receptor (Homo sapiens) (UniProt Q02763); details: at 0.1 µM
# Angiopoietin-1 receptor (Homo sapiens), sequence (Q02763 whole entry): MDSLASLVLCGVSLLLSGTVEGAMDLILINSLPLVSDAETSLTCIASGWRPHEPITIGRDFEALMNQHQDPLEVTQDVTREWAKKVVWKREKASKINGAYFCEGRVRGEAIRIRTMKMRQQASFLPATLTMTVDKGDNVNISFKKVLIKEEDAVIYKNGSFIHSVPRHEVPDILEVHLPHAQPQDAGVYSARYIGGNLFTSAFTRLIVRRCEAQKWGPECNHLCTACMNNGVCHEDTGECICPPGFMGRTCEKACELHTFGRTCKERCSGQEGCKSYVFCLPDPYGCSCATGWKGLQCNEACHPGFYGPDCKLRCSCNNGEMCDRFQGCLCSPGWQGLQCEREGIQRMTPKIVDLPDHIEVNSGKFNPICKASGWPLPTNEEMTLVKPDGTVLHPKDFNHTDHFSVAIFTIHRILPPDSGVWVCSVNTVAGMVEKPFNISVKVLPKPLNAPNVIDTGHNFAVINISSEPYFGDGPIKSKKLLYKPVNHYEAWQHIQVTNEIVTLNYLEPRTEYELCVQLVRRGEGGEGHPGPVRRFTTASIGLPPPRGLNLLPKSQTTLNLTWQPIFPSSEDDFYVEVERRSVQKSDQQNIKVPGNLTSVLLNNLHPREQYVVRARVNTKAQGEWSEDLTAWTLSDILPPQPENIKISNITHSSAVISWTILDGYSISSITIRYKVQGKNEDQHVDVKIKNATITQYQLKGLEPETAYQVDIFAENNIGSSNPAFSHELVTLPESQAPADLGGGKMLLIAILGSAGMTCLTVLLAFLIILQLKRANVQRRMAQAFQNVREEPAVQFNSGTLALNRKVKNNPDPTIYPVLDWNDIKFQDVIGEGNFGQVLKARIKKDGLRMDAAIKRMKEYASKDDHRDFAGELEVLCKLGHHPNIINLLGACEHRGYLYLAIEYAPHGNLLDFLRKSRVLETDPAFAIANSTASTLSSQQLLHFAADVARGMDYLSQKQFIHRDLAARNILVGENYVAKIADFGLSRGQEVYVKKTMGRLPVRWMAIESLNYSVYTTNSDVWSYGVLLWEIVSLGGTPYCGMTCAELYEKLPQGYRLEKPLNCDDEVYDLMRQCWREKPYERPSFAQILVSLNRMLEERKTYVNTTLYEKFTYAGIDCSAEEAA
# [5] = biological target: Angiopoietin-1 receptor (Homo sapiens) (UniProt Q02763); details: at 1 µM
# [6] = biological target: T2, Non-receptor tyrosine-protein kinase TNK1 (Homo sapiens) (UniProt Q13470); details: at 0.1 µM
# T2 sequence (whole entry): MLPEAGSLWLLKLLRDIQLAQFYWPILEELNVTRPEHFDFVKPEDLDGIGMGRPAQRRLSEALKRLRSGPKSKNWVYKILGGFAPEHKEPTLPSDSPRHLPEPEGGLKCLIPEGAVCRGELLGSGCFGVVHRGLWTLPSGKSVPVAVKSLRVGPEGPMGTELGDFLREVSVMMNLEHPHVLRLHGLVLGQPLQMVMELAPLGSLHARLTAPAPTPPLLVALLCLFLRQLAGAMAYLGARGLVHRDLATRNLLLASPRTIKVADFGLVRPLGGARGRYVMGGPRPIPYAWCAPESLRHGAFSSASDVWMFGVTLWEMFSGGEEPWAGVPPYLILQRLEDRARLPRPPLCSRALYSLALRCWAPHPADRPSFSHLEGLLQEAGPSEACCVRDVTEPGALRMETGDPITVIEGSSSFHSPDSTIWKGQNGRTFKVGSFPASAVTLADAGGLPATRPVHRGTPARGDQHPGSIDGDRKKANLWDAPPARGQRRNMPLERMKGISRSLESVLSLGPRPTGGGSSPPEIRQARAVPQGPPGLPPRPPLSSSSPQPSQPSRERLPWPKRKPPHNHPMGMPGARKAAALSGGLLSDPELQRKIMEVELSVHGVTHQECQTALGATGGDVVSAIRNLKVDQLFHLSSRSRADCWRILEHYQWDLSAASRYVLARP
# [7] = biological target: T2, Non-receptor tyrosine-protein kinase TNK1 (Homo sapiens); details: at 1 µM
# [8] = biological target: Activated CDC42 kinase 1 (Homo sapiens) (UniProt Q07912); details: at 0.1 µM
# Activated CDC42 kinase 1 (Homo sapiens), sequence (Q07912 whole entry, looked up): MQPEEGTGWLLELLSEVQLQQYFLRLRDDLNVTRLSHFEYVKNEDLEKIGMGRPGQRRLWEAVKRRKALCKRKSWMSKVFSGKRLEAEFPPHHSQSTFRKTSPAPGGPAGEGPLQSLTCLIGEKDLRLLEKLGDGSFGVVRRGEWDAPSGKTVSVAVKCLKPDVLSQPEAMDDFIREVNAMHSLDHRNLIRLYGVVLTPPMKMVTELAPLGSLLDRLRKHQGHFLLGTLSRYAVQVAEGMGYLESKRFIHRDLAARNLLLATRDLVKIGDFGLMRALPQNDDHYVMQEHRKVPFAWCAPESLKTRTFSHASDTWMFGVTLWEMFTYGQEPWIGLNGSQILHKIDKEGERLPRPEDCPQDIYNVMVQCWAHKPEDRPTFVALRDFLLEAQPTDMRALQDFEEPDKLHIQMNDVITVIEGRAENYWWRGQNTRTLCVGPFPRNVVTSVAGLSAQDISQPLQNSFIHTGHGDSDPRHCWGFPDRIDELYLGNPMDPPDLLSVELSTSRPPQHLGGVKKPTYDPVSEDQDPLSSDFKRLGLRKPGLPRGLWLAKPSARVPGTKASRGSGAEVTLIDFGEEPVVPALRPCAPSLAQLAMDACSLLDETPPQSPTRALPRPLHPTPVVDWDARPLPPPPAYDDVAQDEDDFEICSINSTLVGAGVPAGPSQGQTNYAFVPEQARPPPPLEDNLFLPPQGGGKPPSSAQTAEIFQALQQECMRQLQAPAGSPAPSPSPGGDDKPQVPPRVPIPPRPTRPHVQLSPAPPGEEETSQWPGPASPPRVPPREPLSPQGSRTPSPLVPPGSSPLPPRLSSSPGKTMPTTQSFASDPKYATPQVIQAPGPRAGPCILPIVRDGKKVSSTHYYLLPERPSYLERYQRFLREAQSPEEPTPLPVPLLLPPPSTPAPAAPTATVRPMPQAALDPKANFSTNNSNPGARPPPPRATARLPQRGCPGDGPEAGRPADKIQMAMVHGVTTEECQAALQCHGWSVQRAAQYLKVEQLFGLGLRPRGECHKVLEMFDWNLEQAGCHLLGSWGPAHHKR
# [9] = biological target: Activated CDC42 kinase 1 (Homo sapiens) (UniProt Q07912); details: at 1 µM
# [10] = biological target: High affinity nerve growth factor receptor (Homo sapiens) (UniProt P04629); details: at 0.1 µM;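 further: each value is a mean of replicate percent inhibition readings against TRKA kinase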
# High affinity nerve growth factor receptor (Homo sapiens), sequence (P04629 33-796 limits assumed): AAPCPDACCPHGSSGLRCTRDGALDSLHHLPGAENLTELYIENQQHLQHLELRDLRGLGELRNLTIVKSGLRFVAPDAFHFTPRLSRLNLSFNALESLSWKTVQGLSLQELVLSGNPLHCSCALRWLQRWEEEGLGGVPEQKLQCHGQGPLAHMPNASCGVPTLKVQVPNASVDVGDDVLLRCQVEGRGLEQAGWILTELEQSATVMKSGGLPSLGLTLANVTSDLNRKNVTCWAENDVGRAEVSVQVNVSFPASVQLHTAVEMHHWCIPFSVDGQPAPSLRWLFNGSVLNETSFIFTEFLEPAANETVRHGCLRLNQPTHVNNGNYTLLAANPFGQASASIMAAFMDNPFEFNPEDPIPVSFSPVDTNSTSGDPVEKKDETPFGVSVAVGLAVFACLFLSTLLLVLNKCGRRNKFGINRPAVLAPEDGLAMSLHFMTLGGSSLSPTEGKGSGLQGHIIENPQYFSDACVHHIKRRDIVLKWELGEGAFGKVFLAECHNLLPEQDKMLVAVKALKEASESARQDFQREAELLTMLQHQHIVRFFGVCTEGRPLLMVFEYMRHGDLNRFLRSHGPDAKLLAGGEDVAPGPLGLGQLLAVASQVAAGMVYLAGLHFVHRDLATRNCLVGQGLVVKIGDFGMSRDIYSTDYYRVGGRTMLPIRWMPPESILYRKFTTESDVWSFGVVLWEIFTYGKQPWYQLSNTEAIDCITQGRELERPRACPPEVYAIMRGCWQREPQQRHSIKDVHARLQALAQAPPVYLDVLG
Structure (SMILES),inhibition [1] [%],inhibition [2] [%],inhibition [3] [%],inhibition [4] [%],inhibition [5] [%],inhibition [6] [%],inhibition [7] [%],inhibition [8] [%],inhibition [9] [%],inhibition [10] [%]
NC(=O)Cc1ccccc1Oc1nccc(-c2c(-c3ccc(F)cc3)ncn2C2CCNCC2)n1,-0.38,4.14,4.45,3.62,4.3,-0.61,-3.16,1.43,2.74,-0.18
O=C(NCC1CC1)c1ccc(-c2cccc(C(=O)NC3CC3)c2)cc1,-1.45,2.57,6.01,2.21,6.47,1.89,-2.48,0.86,1.39,4.07
COc1cc(N2CCN(C(C)C)CC2)ccc1Nc1nc(Nc2ccc(F)cc2C(=O)NC[C@@H](O)CO)c2cc[nH]c2n1,-2.57,1.33,1.93,2.59,6.08,14.7,60.5,3.26,9.35,3.81
NC(=O)c1cc(-c2ccncc2)cc(-c2ccccc2)c1N,1.64,18.5,58.7,3.02,6.28,1.93,6.5,1.25,7.25,1.66
COc1cc(Nc2ncc(-c3ccccc3)o2)cc(OC)c1OC,-1.68,-2.02,4.55,0.66,5.14,4.15,28.4,0,0.48,3.35
O=C1Nc2ccccc2/C1=C/Nc1ccc(-n2cncn2)cc1,-1.86,3.72,5.42,0.76,4.4,2.41,14,0.63,2.83,6.94
CCc1nccc2c1nc(-c1nonc1N)n2CC,10.7,1.47,5.82,2.53,5.08,0.71,-5.44,-0.52,-0.83,–
CNC(=O)c1cncc(/C=C/c2c(C)cccc2C)c1,-0.51,5.68,38.2,-0.16,7.69,0.82,16.5,0.76,9.44,3.36
Fc1ccc(-c2ncn(C3CCNCC3)c2-c2ccnc(Oc3ccc(F)c(F)c3)n2)cc1,-2.3,-2.35,0.11,0.38,3.09,0.22,4.28,-0.47,-0.07,2.3
O=C(Nc1n[nH]c2cc(-c3cc(F)ccc3F)ccc12)C1CC1,1.24,2.72,4.04,3.35,9.26,1.68,7.03,-0.01,-0.8,3.75
CN(C)c1ccc2c(c1)/C(=C/Nc1ccc(S(N)(=O)=O)cc1)C(=O)N2,0.31,1.4,2.35,1.03,5.59,0.71,5.7,0.14,1.79,6.93
Nc1nccc(-c2c(-c3ccc(F)cc3)ncn2C2CCC(O)CC2)n1 (centres undefined),4.19,-0.76,5.34,-0.11,4.5,-3.34,8.33,-0.32,0.4,0.87
Fc1ccc(-c2ncn(CCCN3CCOCC3)c2-c2ccncc2)cc1,-1.02,-0.04,2.36,1.37,1.99,0.29,-6.97,-0.82,-1.72,-2.6
C/C(Nc1ccc(S(N)(=O)=O)cc1)=C1/C(=O)Nc2ccccc21,0.6,-1.54,-2.14,0.44,2.44,-3.91,9.56,-1.14,0.65,4.48
CS(=O)(=O)CCNCc1cc(-c2cc3c(Nc4ccc(OCc5cccc(F)c5)c(Cl)c4)ncnc3s2)cs1,1.7,7.25,7,8.64,10.7,1.8,6.39,1.66,5.79,2.34
Cc1ccc(C(=O)NC(C)C)cc1-c1ccc(C(=O)NCC2CC2)cc1,-0.36,-2.75,-2.37,-0.76,-0.28,-4.74,-5.58,-0.81,0.35,-0.37
FC(F)(F)c1cccc(Nc2nccc(-c3cnn4nc(-c5ccccc5)ccc34)n2)c1,-6.97,-0.76,4.7,0.12,4.87,1.51,8.59,0.76,1.15,-0.16

Structure (SMILES),inhibition [1] [%],inhibition [2] [%],inhibition [3] [%],inhibition [4] [%],inhibition [5] [%],inhibition [6] [%],inhibition [7] [%],inhibition [8] [%],inhibition [9] [%],inhibition [10] [%]
c1ccc(Oc2ccc(Nc3ncc(-c4ccccc4)o3)cc2)cc1,2.28,2.6,2.98,0.12,1.44,0.99,3.43,0.99,2.91,1.43
NS(=O)(=O)c1ccc(N/N=C2\C(=O)Nc3ccc(C(=O)NCCCn4ccnc4)cc32)cc1,-1.66,3.92,10.5,2.3,5.99,6.1,16.5,0.41,3.98,2.34
C#Cc1cccc(Nc2ncnc3ccc(OCCCCNCCS(C)(=O)=O)cc23)c1,0.39,5.96,9.84,5.13,12.5,2.31,20.9,2.03,7.01,2.95
O=C(Nc1n[nH]c2cc(-c3ccccc3)ccc12)C1CC1,1.22,7.27,16.4,1.86,3.48,3.15,7.79,0.74,3.97,2.59
COc1cc2ncn(-c3cc(OCc4cccs4)c(C(N)=O)s3)c2cc1OC,0.32,-0.38,2.67,4.44,27.3,10.4,53.9,3.84,9.04,-0.38
Cc1nnc(-c2ccc(C)c(-c3ccc(C(=O)NCc4ccc(Cl)cc4)cc3)c2)o1,-1,0.01,0.03,4.45,6.89,0.68,5.31,0.65,0.3,2.65
NC(=O)c1cc(-c2ccc(F)cc2)cc(-c2ccncc2)c1N,1.28,2.88,5.71,4.39,3.08,3.42,7.48,0.31,-0.36,2.33
COc1cc2ncn(-c3cc(OCCc4ccccc4)c(C(N)=O)s3)c2cc1OC,-0.89,2.52,4.4,3.5,14.9,2.85,13.5,0.78,2.21,1.42
NS(=O)(=O)c1ccc(N/N=C2\C(=O)Nc3ccc(-c4cnco4)cc32)cc1,-1.05,-1.76,4.09,3.92,4.65,9.41,44.4,-0.82,0.92,4.49
COc1ccc2cc(-c3c(-c4ccncc4)nc(-c4ccc([S+](C)[O-])cc4C)n3C)ccc2c1 (centres undefined),0.6,0.44,0.84,76.9,82.2,-3.02,12.5,-0.21,0.9,0.64
COc1cc(C)c(N(C)C(=O)CN(C)C)cc1Nc1nc(Nc2cccc(F)c2C(N)=O)c2cc[nH]c2n1,1.76,-0.85,1.07,0.26,2.24,1.97,6.22,0.62,0.64,1.62
CCc1ccc(Oc2nccc(-c3c(-c4ccc(F)cc4)ncn3C3CCNCC3)n2)cc1,2.45,6.67,4.84,3.66,4.41,1.24,0.88,1.41,2.2,4.16
NC(=O)c1ccc(Oc2nccc(-c3c(-c4ccc(F)cc4)ncn3C3CCNCC3)n2)cc1,2.71,8.39,6.14,5.16,6.4,4.4,4.01,0.55,1.67,2.53
Fc1ccc(-c2nc3n(c2-c2ccncc2)CCS3)cc1,2.02,0.9,2.31,3.17,5.76,1.24,-1.81,0.78,0.1,2.38
CCC(=O)Nc1ccc(C)c(-c2ccc(C(=O)NCC3CC3)cc2)c1,0.67,3.13,2.28,4.73,6.22,-0.12,6.35,0.66,1.34,2
O=C(Nc1n[nH]c2nc(-c3ccco3)ccc12)C1CC1,1.5,1.47,3.97,5.28,10.4,0.16,1.24,-0.07,0.93,4.04
COc1cc(Nc2ncc3c(C)nc(-c4cccc(Oc5ccccc5)c4)n3n2)cc(OC)c1OC,0.13,2.22,5.31,1.33,3.09,4.56,23.8,0.46,1.9,2.69
